Assay results as given in PubChem BioAssay AID540259 (Broad Institute, 2011).
Potency and affinity values are given separately. Values without a mark were called inactive.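 Rule for the calls: active = cell killing, meaning signal decrease, with fitted half-maximal dose at or below ten times the top valid tested dose; inconclusive = poor fit, or flat curve with 30 to 70% signal loss; inactive = the rest.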

Experiment: HeLa cell cytotoxicity, dose response, cytotoxicity control for MITF activator project, CellTiter-Glo luminescence, cherry-pick samples (AID 540259);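 note: 0% = DMSO neutral control and -100% = mitoxantrone positive control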
Details: HeLa viability, CellTiter-Glo ATP luminescence, 24 h; series mostly up to 35 µM; activity change, negative = cytotoxicity: at the top concentration

Row | SMILES | activity change, negative = cytotoxicity [%]
1 | c1ccc(SCc2nc(-c3ccccn3)no2)cc1 | 17
2 | Cc1nc2ccccn2c1C(=O)N/N=C/c1ccc2c(c1)OCO2 | -3.12
3 | O=C(Nc1ccccc1)N1CCC(c2ccccc2)C1 (configuration not stated) | -0.372
4 | C=CCc1c(C)nc(-c2ccccc2)nc1N/N=C/c1ccncc1 | -11.8
5 | Nc1nonc1-n1nnc(C(=O)N/N=C/c2ccc(OCc3ccccc3F)cc2)c1CN1CCCCC1 | 12.2
6 | COc1ccc(/C=N/Nc2snc(SC)c2C#N)cc1OC | 7.17
7 | CCCn1nnc(NC(=O)c2ccc(-c3ccccc3)cc2)n1 | 18.3
8 | CCc1c(C(=O)Nc2ccc(C)c(C)c2)[nH]c(C)c1C(C)=O | 0.691
9 | COc1ccc(/C(C)=N/Nc2nncc3ccccc23)cc1 | -7.02
10 | COc1ccc(-c2cc(C(=O)Nc3ccccc3F)on2)cc1 | 0.171
11 | O=C(c1nnc(-c2ccc(Cl)cc2)o1)C1CCCC1 | 10.8
12 | Cc1nc2cc3nc(C)sc3cc2s1 | 16.3
13 | CC(C)(C)c1csc(NC2=NS(=O)(=O)c3ccccc32)n1 | 4.58
14 | CNC(=O)C(=O)Nc1nc(C23CC4CC(CC(C4)C2)C3)cs1 | 1.59
15 | CC(C)(C)c1ccc(-c2noc(-c3ccno3)n2)cc1 | -6.69
16 | O=C(N/N=C/c1ccccc1C(F)(F)F)c1ccc(O)cc1 | 12.3
17 | Nc1nc2ccccc2cc1-c1cccs1 | 1.96
18 | CN(C)S(=O)(=O)c1cccc(-c2nnc(-c3ccccc3)o2)c1 | 1.72
19 | O=C(N/N=C/c1ccc(Cl)cc1Cl)c1cccc(F)c1 | -4.05

Row | SMILES | activity change, negative = cytotoxicity [%]
20 | Cc1nc2ccccc2nc(=O)c1NNc1ccccc1 | 2.78
21 | CC(C)(C)C(=O)c1sc(Nc2ccccc2)nc1N | -9.38
22 | CC(C)C(=O)Nc1cccc(C(=O)Nc2nnc(C(C)C)s2)c1 | 10.2
23 | Cc1ccc(C(=O)Cn2nnc3ccccc32)cc1C | 2.49
24 | c1ccc(CSCc2nc3ccccc3[nH]2)cc1 | 11.5
25 | O=c1c2c(nc3cc(-c4ccc(Br)cc4)[nH]n13)CCCC2 | 1.93
26 | COc1ccc(Nc2nc(N)c3ccccc3n2)c(OC)c1 | -7.04
27 | CC(C)(C)C(=O)OCc1nc(-c2ccc(F)cc2)cs1 | 10
28 | O=C(c1cc(COc2ccc(F)cc2Cl)on1)N1CCCCCC1 | -8.23
29 | c1cnc(Nc2nc(-c3ccc4ccccc4c3)cs2)nc1 | 4.16
30 | O=C(O)c1ccc(N/N=C/c2cccc(C(F)(F)F)c2)cc1 | -0.976
31 | COc1cccc(C2Nc3ccccc3C(=O)N2c2ccc(F)cc2)c1O (configuration not stated) | -0.088
32 | COc1ccc(/C=C2\CCn3c2nc2ccccc2c3=O)cc1OC | 11.3
33 | O=C(Cc1ccccc1)Nc1ccc2c(c1)OC1(CCCC1)O2 | 10.1
34 | Cc1nc2c3cnn(-c4ccc(C)c(C)c4)c3ncn2n1 | -8.14
35 | O=C(NCc1ccccn1)Nc1ccc(Br)cc1Cl | 13.2
36 | CCCc1cc(C(=O)Nc2ccc(C(=O)OC)cc2)cs1 | -6.83
37 | Cc1cc(Cl)ccc1OCc1cn2cccnc2n1 | 14.3
